Reference: paper PMC7819943, “Rice protein-binding microarrays: a tool to detect cis-acting elements near promoter regions in rice”
The full ranking holds about 68,000 sequences; the median of “fluorescence intensity (a.u.)” is about 9,100, and the highest 2% start at about 16,000. The entries come from a sample that favours the highest values as a whole.

Each sequence was assayed against OsWRKY34 (Oryza sativa, UniProt Q0JBA9 1-250) (assay: protein-binding microarray (RPBM); PBS, 2% BSA, 51.3 ng/ul salmon testes DNA, 50 uM zinc acetate, 200 nM TF, 25 C, 1 h; high values mean tight binding). Details: protein: recombinant; tags: N-terminal polyhistidine and DsRed monomer fusion (pET32a); label: CyDye5-dUTP incorporated in the synthesized complementary strand; 3' TTTTT single-stranded linker to array surface; dsDNA, one strand shown.
OsWRKY34, sequence (Q0JBA9 entry or part of it): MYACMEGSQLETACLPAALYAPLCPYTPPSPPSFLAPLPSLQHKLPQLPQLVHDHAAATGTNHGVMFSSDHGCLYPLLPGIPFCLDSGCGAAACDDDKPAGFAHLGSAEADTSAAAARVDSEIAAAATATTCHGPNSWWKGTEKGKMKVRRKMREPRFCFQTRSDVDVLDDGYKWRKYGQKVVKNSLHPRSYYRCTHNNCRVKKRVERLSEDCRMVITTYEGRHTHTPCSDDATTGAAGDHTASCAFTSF
Procedure, shortened: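 A custom Agilent array was converted to double-stranded form by primer extension with Cy5-dUTP and blocked with 2% BSA. Protein at 200 nM in PBS with 2% BSA, salmon testes DNA and 50 µM zinc acetate was applied for 1 h at 25 °C, followed by washing. The proteins were polyhistidine–DsRed N-terminal fusions of transcription factors, expressed in E. coli BL21-CodonPlus and Ni–NTA-purified. The binding signal is per-feature fluorescence intensity (arbitrary units) from an Axon 4000B scanner.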

| Sequence | binding signal |
| --- | --- |
| CTTTCCTGTACTATTTTACTGTCCGATTTACAACATGTGACGGAGTCACCTAGTGCAG | 12900 fluorescence intensity (a.u.) |
| TGGGGTTCTTGTTTTTCTTTTCCGGGATCTTTGGGTGATGCGGAGTCACCTAGTGCAG | 15900 fluorescence intensity (a.u.) |
| GCAATCCGTGTAATTAATTATTTTTTCGTTTATACTCTCTCGGAGTCACCTAGTGCAG | 10200 fluorescence intensity (a.u.) |
| CTCTCACACCGTGCCATATCCCGAACATCCCTTGATCGAACGGAGTCACCTAGTGCAG | 9530 fluorescence intensity (a.u.) |
| GGAGAGTAGCAGTGTGGTTGATGATGGTGTTCTTGCTACTCGGAGTCACCTAGTGCAG | 9890 fluorescence intensity (a.u.) |
| CCACGCCGCACCCACCCACTGCCCGTTCCGTTCCGGCGACCGGAGTCACCTAGTGCAG | 10900 fluorescence intensity (a.u.) |
| GAGCTCCAAAGCTACGGTTTTTTTTTCTCTTTCTTTCTCACGGAGTCACCTAGTGCAG | 9080 fluorescence intensity (a.u.) |
| GGCGGCCAGATCCGGGGCTGGGGAGGCGACGGCGGCGGGGCGGAGTCACCTAGTGCAG | 8710 fluorescence intensity (a.u.) |
| CCTTGACCGTTCCCAGAAAGGTTGACCGTTGTCCGTCACTCGGAGTCACCTAGTGCAG | 9240 fluorescence intensity (a.u.) |
| TTGGTTGGTTGGTTGGTGTTTTGAGGCTTGGGTCGGCTTACGGAGTCACCTAGTGCAG | 17100 fluorescence intensity (a.u.) |
| CGAGGTCGTTTGGTTTTCTTTTCCTTTTTGGTTGTGTGTTCGGAGTCACCTAGTGCAG | 9070 fluorescence intensity (a.u.) |
| TCGCTAGGAGTGGTGGTGGTGGTGGGAGGAGGAGGCGATGCGGAGTCACCTAGTGCAG | 13000 fluorescence intensity (a.u.) |
| GTAGCTCGTCGTCACTGCCCATAGTACTCTGGCTTAGCTACGGAGTCACCTAGTGCAG | 8030 fluorescence intensity (a.u.) |
| ACGCTGCCGTCTCATTTCGCTTTCGTAGAACTTGCTCCAGCGGAGTCACCTAGTGCAG | 8500 fluorescence intensity (a.u.) |
| ACCTCCTTTTCATACAGCCGGCGTGGCATTTGTGGGCCCACGGAGTCACCTAGTGCAG | 9220 fluorescence intensity (a.u.) |
| AGCTGGTCATATTCTATGTTGATTATCTTCATGGTATGAACGGAGTCACCTAGTGCAG | 9730 fluorescence intensity (a.u.) |
| ATGTATAACACTGTTGACTTTTTAAGATATATTTGATCATCGGAGTCACCTAGTGCAG | 15900 fluorescence intensity (a.u.) |
| GCGGAATGGGCGGCGGTGGAGGTGGCGGGTTTGGAGGCGGCGGAGTCACCTAGTGCAG | 16700 fluorescence intensity (a.u.) |
| GCTGCCTATTCCATACAAATTTCGTAGGTTCATTTCCAACCGGAGTCACCTAGTGCAG | 10000 fluorescence intensity (a.u.) |
| GTGGTGGCGGTGGAGGTGGAGGTGGAGGCGCCGTGGTGCGCGGAGTCACCTAGTGCAG | 12600 fluorescence intensity (a.u.) |
| CGTTTCTCTTTCTTTCTTCCCTTCGGTTTCTCCTCCTCTCCGGAGTCACCTAGTGCAG | 10600 fluorescence intensity (a.u.) |
| AGTTGAGGGATCCGTTGTATCTGGTTTTGCGGTTGAAGGACGGAGTCACCTAGTGCAG | 8570 fluorescence intensity (a.u.) |
| TTCGTTTCAAAATATTTGACACCGTTGACTTTTTAGCACACGGAGTCACCTAGTGCAG | 25700 fluorescence intensity (a.u.) |
| CTCCGTTTTCACCCCTATGTATAGTTTATATGTAAATTGCCGGAGTCACCTAGTGCAG | 8830 fluorescence intensity (a.u.) |

| Sequence | binding signal |
| --- | --- |
| TTTTTCTTGTGCTCTATCCATCCATGCCATGCCATTCATCCGGAGTCACCTAGTGCAG | 10200 fluorescence intensity (a.u.) |
| GACCGAGAGCAGGCGACGGGGTGGGTGGAGGTAGTGAGAACGGAGTCACCTAGTGCAG | 9200 fluorescence intensity (a.u.) |
| TAACCAGAGTAAATTTTTGGCCAACTTAAGTGCTTTCATACGGAGTCACCTAGTGCAG | 9070 fluorescence intensity (a.u.) |
| TTCTTGCCGGAGGAGGGGCAGGGGAGGGAGCCGGGCGGGACGGAGTCACCTAGTGCAG | 23500 fluorescence intensity (a.u.) |
| TTCTCTCCCTCCCGGCCGCCGCCCCGCCCCGCCCATCTTGCGGAGTCACCTAGTGCAG | 9110 fluorescence intensity (a.u.) |
| TCTCTTTTCTCATTTTTTCGCTTGCCACATCATTTTCTATCGGAGTCACCTAGTGCAG | 9600 fluorescence intensity (a.u.) |
| TTGCTGTCTTGCGTGTTCATGCTGCCCCGCGGGCGTTGAGCGGAGTCACCTAGTGCAG | 9010 fluorescence intensity (a.u.) |
| ATGCATTTCTTTTAGGATTTGTGATGTATTTTTCGTTTGACGGAGTCACCTAGTGCAG | 9640 fluorescence intensity (a.u.) |
| TTTATAGATGGGGAAGGGGTGGCAACTAGAGACGCGACGGCGGAGTCACCTAGTGCAG | 9070 fluorescence intensity (a.u.) |
| GCCTTGTCTATTGCCTCAGAAGTTGGTTACCCTGTTGTTGCGGAGTCACCTAGTGCAG | 8150 fluorescence intensity (a.u.) |
| TGTTGACTTTTTTTATTAACGTTTAGCATTTATCTTATTTCGGAGTCACCTAGTGCAG | 18000 fluorescence intensity (a.u.) |
| CTTTCATATATGTGTGTGCTATGATTTGTTTTCTTCCTCACGGAGTCACCTAGTGCAG | 11900 fluorescence intensity (a.u.) |
| CGGAGTCGGTCAAGCTTAACCACTATTCCTTTCCGGATTGCGGAGTCACCTAGTGCAG | 61500 fluorescence intensity (a.u.) |
| GGGATATATCCTTTGACCGGTCAAACCTCGCGACTTCTTCCGGAGTCACCTAGTGCAG | 18800 fluorescence intensity (a.u.) |
| ACACTCTATTAAGAGGATCCGTTTCATTTTTTGTTCCATCCGGAGTCACCTAGTGCAG | 8760 fluorescence intensity (a.u.) |
| AAACTGTTCTCCTCCACTTGCCTATCTTATCCTCTCTTATCGGAGTCACCTAGTGCAG | 8930 fluorescence intensity (a.u.) |
| GACGGCGCCCTGCGGCTTCGGTTGCGGGGTGGGTGGTGGCCGGAGTCACCTAGTGCAG | 10300 fluorescence intensity (a.u.) |
| ATGCGTGCGCTCAGCCCATTCTGCTTGTATTTTCAGTACACGGAGTCACCTAGTGCAG | 11300 fluorescence intensity (a.u.) |
| TTGGTAGAGTTGTCCGTTTGGATTTTGGCCTCCCTTTTTTCGGAGTCACCTAGTGCAG | 8380 fluorescence intensity (a.u.) |
| ATCGGTGGTGGTGGTGGTGGTGGCCATGAGTCTCGTTTGACGGAGTCACCTAGTGCAG | 27500 fluorescence intensity (a.u.) |
| AGGTTATTTTTTCCTTACCTTTTTTTTTTCTGATACTACTCGGAGTCACCTAGTGCAG | 9920 fluorescence intensity (a.u.) |
| GGGTGGGGAGGTGGTGGTCGTCGGGCAGGTGGGGAGGATGCGGAGTCACCTAGTGCAG | 23900 fluorescence intensity (a.u.) |
| CAGCTATCGTTATTCTGAAGATCCACCAAGCACAATCTTACGGAGTCACCTAGTGCAG | 8280 fluorescence intensity (a.u.) |
